Data as given in the supplement of paper PMC12340641.
Structures can show the parent of a compound that is named as a salt.

target: IKZF1 (dCK*-IKZF1 fusion in HEK293FT) (UniProt Q13422); test: inhibition of IKZF1 HTRF signal (DMSO = 0%, pomalidomide 10 uM = 100%); higher = lower IKZF1 protein level; details: compound concentration: 5 uM, overnight (~20 h)
Outline: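 For percent inhibition of IKZF1 signal, each plate was normalised to vehicle and to a reference degrader. Cells were HEK293FT stably expressing an IKZF1 fusion, plated at 2000/well in 384-well format and treated overnight at 37 °C with 5 μM compound, one well each. Lysates were probed overnight with a commercial HTRF total-IKZF1 antibody kit, with the 665/620 nm ratio background-subtracted and vehicle and degrader fixed at 0% and 100%.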

Sequence of IKZF1 (dCK*-IKZF1 fusion in HEK293FT) (Q13422 whole entry, looked up, the tested form may be a part): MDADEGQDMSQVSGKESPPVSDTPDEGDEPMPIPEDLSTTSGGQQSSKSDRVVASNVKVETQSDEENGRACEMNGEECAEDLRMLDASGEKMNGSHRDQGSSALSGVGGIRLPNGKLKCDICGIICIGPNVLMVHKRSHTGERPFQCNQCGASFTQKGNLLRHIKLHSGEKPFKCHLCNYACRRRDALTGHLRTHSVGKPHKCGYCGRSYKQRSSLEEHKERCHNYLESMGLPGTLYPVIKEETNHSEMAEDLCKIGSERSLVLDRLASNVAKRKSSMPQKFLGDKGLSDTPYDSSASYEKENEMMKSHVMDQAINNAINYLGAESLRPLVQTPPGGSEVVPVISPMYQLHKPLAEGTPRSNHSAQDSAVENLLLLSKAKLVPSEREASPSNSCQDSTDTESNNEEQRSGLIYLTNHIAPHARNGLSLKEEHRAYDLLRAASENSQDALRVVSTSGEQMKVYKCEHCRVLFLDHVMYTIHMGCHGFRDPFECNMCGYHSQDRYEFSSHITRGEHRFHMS

SMILES	inhibition of IKZF1 HTRF signal [%]
COc1cc(CN(CCN)C(=O)c2cccs2)ccc1OCc1ccccc1	-24.8
CC(=O)Oc1ccccc1C(=O)Nc1ncc([N+](=O)[O-])s1 [Nitazoxanide]	18.8
Oc1cc2c(cc1O)[C@@H]1c3ccc(O)c(O)c3OC[C@]1(O)C2 [Hematoxylin (Hydroxybrazilin)]	-6.3
Oc1c(Cl)cc(Cl)c2cccnc12	-21.5
OC(c1cc(C(F)(F)F)nc2c(C(F)(F)F)cccc12)C1CCCCN1 (stereo unspecified) [Mefloquine HCl]	-25.2
OCCN1CCN(CCCN2c3ccccc3Sc3ccc(Cl)cc32)CC1	-36.5
NC(=O)c1ccc[n+]([C@@H]2O[C@H](COP(=O)(O)OP(=O)(O)OC[C@H]3O[C@@H](n4cnc5c(N)ncnc54)[C@H](O)[C@@H]3O)[C@@H](O)[C@H]2O)c1	-23.1
COc1cnc(NS(=O)(=O)c2ccc(N)cc2)nc1	-36.1
CC[C@@]1(O)C(=O)OCc2c1cc1n(c2=O)Cc2cc3c(N)cccc3nc2-1 [9-aminocamptothecin]	31.3
Clc1ccc(COC(Cn2ccnc2)c2ccc(Cl)cc2Cl)c(Cl)c1 (stereo unspecified)	-32.3
COc1ccc(-c2ccc3c(N4CCOCC4)nc(N4C[C@@H](C)O[C@@H](C)C4)nc3n2)cc1CO	14.5
Cc1cccc(CCN2CCC(C(=O)c3ccc(NS(C)(=O)=O)cc3)CC2)n1	-18.6
C=C1/C(=C\C=C2/CCC[C@]3(C)[C@@H]([C@H](C)/C=C/C=C/C(O)(CC)CC)CC[C@@H]23)C[C@@H](O)C[C@@H]1O [Seocalcitol]	-23.4
COC(=O)Nc1nc2cc(C(=O)c3ccccc3)ccc2[nH]1 [Mebendazole]	9.13
CCN(CC)CCCN(c1ccccc1)C1Cc2ccccc2C1 [aprindine]	2.2
COc1ccc(NS(=O)(=O)c2ccc(N)cc2)nn1	-33.3
N#Cc1ccc(O[C@H]2CC[C@H](NC(=O)c3ccc(N4CCC(CN5CCN(c6cc7c(cc6F)C(=O)N(C6CCC(=O)NC6=O)C7=O)CC5)CC4)nn3)CC2)cc1Cl (stereo partly specified)	-5.24
CC(C)(C)c1cc(O)c(C(C)(C)C)cc1O	-31.7
CC(CNC1CCCCC1)OC(=O)c1ccccc1 (stereo unspecified) [hexylcaine]	-36.3

SMILES	inhibition of IKZF1 HTRF signal [%]
C=C1/C(=C\C=C2/CCC[C@]3(C)[C@@H]([C@H](C)/C=C/[C@H](C)C(C)(C)O)CC[C@@H]23)C[C@@H](O)C[C@@H]1O [Ercalcitriol]	-35
CC1(C)C(/C=C/C=C/C=C/C=C2/N(CCCCS(=O)(=O)[O-])c3ccc4ccccc4c3C2(C)C)=[N+](CCCCS(=O)(=O)[O-])c2ccc3ccccc3c21 [Cardiogreen]	-28.9
Cc1ccc2c(Cl)cc(Cl)c(O)c2n1	14
O=c1c(O)c(-c2ccc(O)c(O)c2)oc2cc(O)cc(O)c12 [quercetin]	-26.2
Oc1c(Cl)cc(Cl)cc1Sc1cc(Cl)cc(Cl)c1O	7.52
O=C1Nc2ccc(I)cc2/C1=C/c1cc(Br)c(O)c(Br)c1	-34.2
O=C1NCN(c2ccccc2)C12CCN(CCCC(c1ccc(F)cc1)c1ccc(F)cc1)CC2 [Fluspirilene]	-2.73
Cc1ccc(S(=O)(=O)c2ccc([N+](=O)[O-])o2)cc1	-48.9
CC(C)(C)c1ccc(-c2nc3cccc(N4CCN(Cc5ccc6nccnc6c5)CC4)c3[nH]2)cc1	-23.9
O=C1Nc2c(ccc(Cl)c2Cl)C1=NO	-26.5
O=c1c(-c2ccccc2)c1-c1ccccc1 [diphencyprone]	-25.4
CN(C)CC/C=C1\c2ccccc2CSc2ccccc21 [dosulepin]	-26.3
Nc1ncn([C@@H]2O[C@H](CO)[C@@H](O)[C@H]2O)c(=O)n1	-45.6
O=c1oc(-c2ccc(C(F)(F)F)cc2)nn1Cc1cc(Cl)ccc1O	11.5
OC1(c2ccc(Cl)c(C(F)(F)F)c2)CCN(CCCC(c2ccc(F)cc2)c2ccc(F)cc2)CC1	-28.8
Cn1c(NCCN(CCO)CCCc2ccc([N+](=O)[O-])cc2)cc(=O)n(C)c1=O [nifekalant]	-33.5
CN(C)CC(O)Cn1c2ccc(Br)cc2c2cc(Br)ccc21 (stereo unspecified) [wiskostatin]	-32.4
NCCNc1ccc(NCCN)c2c1C(=O)c1ccncc1C2=O.O=C(O)/C=C\C(=O)O.O=C(O)/C=C\C(=O)O [Pixantrone (dimaleate)]	-28.2
CN(C)c1ccc(/C=C2\C(=O)Nc3ccccc32)cc1	-36.5

system: HEK293FT dCK*-only; test: relative growth in counter assay (no AraC = 100%, AraC + DMSO = 0%); higher = more growth rescue independent of IKZF1; details: compound concentration: 5 uM; AraC concentration: 0.3 uM; overnight pretreatment + 4 days AraC
Outline: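 HEK293FT cells carrying only an engineered kinase construct were plated at 300 per well (384-well) and given 5 μM compound 2 h later. Following overnight at 37 °C, a nucleoside suicide substrate (0.3 μM) plus medium was added for 4 days. Hoechst 33342-stained nuclei were imaged and counted on day 5, with 100% assigned to wells without suicide substrate and 0% to substrate plus vehicle on each plate.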

SMILES	relative growth in counter assay [%]
COc1cc(CN(CCN)C(=O)c2cccs2)ccc1OCc1ccccc1	7.03
CC(=O)Oc1ccccc1C(=O)Nc1ncc([N+](=O)[O-])s1 [Nitazoxanide]	-4.25
Oc1cc2c(cc1O)[C@@H]1c3ccc(O)c(O)c3OC[C@]1(O)C2 [Hematoxylin (Hydroxybrazilin)]	-6.89
Oc1c(Cl)cc(Cl)c2cccnc12	-3.56
OC(c1cc(C(F)(F)F)nc2c(C(F)(F)F)cccc12)C1CCCCN1 (stereo unspecified) [Mefloquine HCl]	-1.31
OCCN1CCN(CCCN2c3ccccc3Sc3ccc(Cl)cc32)CC1	3.78
NC(=O)c1ccc[n+]([C@@H]2O[C@H](COP(=O)(O)OP(=O)(O)OC[C@H]3O[C@@H](n4cnc5c(N)ncnc54)[C@H](O)[C@@H]3O)[C@@H](O)[C@H]2O)c1	5.09
COc1cnc(NS(=O)(=O)c2ccc(N)cc2)nc1	-10.1
CC[C@@]1(O)C(=O)OCc2c1cc1n(c2=O)Cc2cc3c(N)cccc3nc2-1 [9-aminocamptothecin]	-33.7
Clc1ccc(COC(Cn2ccnc2)c2ccc(Cl)cc2Cl)c(Cl)c1 (stereo unspecified)	-7.63
COc1ccc(-c2ccc3c(N4CCOCC4)nc(N4C[C@@H](C)O[C@@H](C)C4)nc3n2)cc1CO	-14
Cc1cccc(CCN2CCC(C(=O)c3ccc(NS(C)(=O)=O)cc3)CC2)n1	-7.85
C=C1/C(=C\C=C2/CCC[C@]3(C)[C@@H]([C@H](C)/C=C/C=C/C(O)(CC)CC)CC[C@@H]23)C[C@@H](O)C[C@@H]1O [Seocalcitol]	14.2
COC(=O)Nc1nc2cc(C(=O)c3ccccc3)ccc2[nH]1 [Mebendazole]	-30.6
CCN(CC)CCCN(c1ccccc1)C1Cc2ccccc2C1 [aprindine]	4.05
COc1ccc(NS(=O)(=O)c2ccc(N)cc2)nn1	-4.98
N#Cc1ccc(O[C@H]2CC[C@H](NC(=O)c3ccc(N4CCC(CN5CCN(c6cc7c(cc6F)C(=O)N(C6CCC(=O)NC6=O)C7=O)CC5)CC4)nn3)CC2)cc1Cl (stereo partly specified)	6.3
CC(C)(C)c1cc(O)c(C(C)(C)C)cc1O	-0.82
CC(CNC1CCCCC1)OC(=O)c1ccccc1 (stereo unspecified) [hexylcaine]	0.35

SMILES	relative growth in counter assay [%]
C=C1/C(=C\C=C2/CCC[C@]3(C)[C@@H]([C@H](C)/C=C/[C@H](C)C(C)(C)O)CC[C@@H]23)C[C@@H](O)C[C@@H]1O [Ercalcitriol]	19.8
CC1(C)C(/C=C/C=C/C=C/C=C2/N(CCCCS(=O)(=O)[O-])c3ccc4ccccc4c3C2(C)C)=[N+](CCCCS(=O)(=O)[O-])c2ccc3ccccc3c21 [Cardiogreen]	-5.7
Cc1ccc2c(Cl)cc(Cl)c(O)c2n1	-5.48
O=c1c(O)c(-c2ccc(O)c(O)c2)oc2cc(O)cc(O)c12 [quercetin]	-7.53
Oc1c(Cl)cc(Cl)cc1Sc1cc(Cl)cc(Cl)c1O	-3.52
O=C1Nc2ccc(I)cc2/C1=C/c1cc(Br)c(O)c(Br)c1	4.46
O=C1NCN(c2ccccc2)C12CCN(CCCC(c1ccc(F)cc1)c1ccc(F)cc1)CC2 [Fluspirilene]	5.04
Cc1ccc(S(=O)(=O)c2ccc([N+](=O)[O-])o2)cc1	-34
CC(C)(C)c1ccc(-c2nc3cccc(N4CCN(Cc5ccc6nccnc6c5)CC4)c3[nH]2)cc1	5.2
O=C1Nc2c(ccc(Cl)c2Cl)C1=NO	-8.31
O=c1c(-c2ccccc2)c1-c1ccccc1 [diphencyprone]	-31.8
CN(C)CC/C=C1\c2ccccc2CSc2ccccc21 [dosulepin]	-9.29
Nc1ncn([C@@H]2O[C@H](CO)[C@@H](O)[C@H]2O)c(=O)n1	-13.2
O=c1oc(-c2ccc(C(F)(F)F)cc2)nn1Cc1cc(Cl)ccc1O	-6.2
OC1(c2ccc(Cl)c(C(F)(F)F)c2)CCN(CCCC(c2ccc(F)cc2)c2ccc(F)cc2)CC1	-26
Cn1c(NCCN(CCO)CCCc2ccc([N+](=O)[O-])cc2)cc(=O)n(C)c1=O [nifekalant]	-3.87
CN(C)CC(O)Cn1c2ccc(Br)cc2c2cc(Br)ccc21 (stereo unspecified) [wiskostatin]	-9.92
NCCNc1ccc(NCCN)c2c1C(=O)c1ccncc1C2=O.O=C(O)/C=C\C(=O)O.O=C(O)/C=C\C(=O)O [Pixantrone (dimaleate)]	-13
CN(C)c1ccc(/C=C2\C(=O)Nc3ccccc32)cc1	-9.78
